Screening data as filed in PubChem BioAssay.
S1P2 agonist – activates the human S1P2 receptor. S1P2-expressing cell line, agonist reporter read-out. activation, % at 4.5 µM. 0.46% of 97,000 active; in the data active = activation above about 16%;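 also: 0% = vehicle low control and 100% = maximal reference agonist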
PTPN22 inh 2 – LYP (human) phosphatase inhibition; Q9Y2R2; recombinant LYP catalytic domain, DiFMUP fluorescence; inhibition, % at 2 µM; 0.21% of 96,000 active; AID 640;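 active = inhibition at 2 µM at or above a set limit, the screen mean plus 3 SD, cut at about 24% in these data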;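 also: 0% = DMSO with enzyme and 100% = enzyme fully blocked by orthovanadate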
GALR2 antag – blocks the human galanin receptor 2; GALR2-expressing cells, antagonist mode; inhibition, % at 4 µM; 0.39% of 140,000 active; O43603; in the data active = inhibition above about 27%;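 also: cells stimulated with galanin 1-16 at roughly its EC80; 0% = agonist challenge control and 100% = basal control without agonist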
PTPN22 act – increases human PTPN22 phosphatase activity; Q9Y2R2; recombinant LYP, DiFMUP fluorescence; 0 = plate median, 100 = signal doubled; activation, % at 2 µM; 0.11% of 96,000 active; AID 697;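 active = activation at 2 µM above a set limit, the mean plus 5 SD, cut at about 37% in these data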
S1P2 antag – antagonists of human S1P2 receptor; O95136; cell-based S1P2 antagonist assay, inhibition at 5 uM; inhibition, % at 5 µM; 0.21% of 97,000 active; AID 736; in the data active = inhibition above about 45%;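 also: CRE beta-lactamase reporter cells expressing human S1P2 stimulated with S1P; 0% = agonist at EC80 alone and 100% = agonist plus reference antagonist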
GALR2 agonist – activates the human galanin receptor 2; AID 803; O43603; GALR2-expressing cells, agonist activation read-out; activation, % (test concentration not listed); 0.48% of 140,000 active; in the data active = activation above about 5%, passing the limit was not always enough;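 also: 0% = vehicle buffer wells and 100% = reference agonist at full effect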
Starred values were filed as active, the others as inactive; / = not tested or not shown. Sampled rows, rich in hits. Any-hit rate of the full collection: about 1.3%.

SMILES	S1P2 agonist	PTPN22 inh 2	GALR2 antag	PTPN22 act	S1P2 antag	GALR2 agonist
CC(C)CNS(=O)(=O)c1cc(C(=O)OCC(=O)c2ccc3c(c2)OCCO3)c(Cl)cc1Cl	/	/	-2	/	/	0
Cc1nnc(N(Cc2ccco2)C(=O)c2ccc(C#N)cc2)s1	-5	27*	13	-27	-1	-2
COc1ccc(C(=O)c2ccc(N(C)C)cc2)c(OC)c1	-2	-5	0	3	4	-1
CC(C)C(CCNC(=O)CC(Cc1ccccc1)c1ccco1)c1ccco1 (stereo not given)	-4	24*	-15	-21	4	0
Cc1onc(-c2ccccc2Cl)c1C(=O)Nc1ncn[nH]1	/	/	2	/	/	-2
O=C(/C=C/c1cccc(OCc2ccccc2)c1)c1cccnc1	/	/	-12	/	/	-2
CCN1C(=O)N/C(=C/c2ccc(C)o2)C1=O	/	/	-2	/	/	-2
COc1ccc(O)c(/C=N/Nc2nc(Nc3ccccc3)nc(-n3nc(C)cc3C)n2)c1	-7	-16	12	12	5	2
NS(=O)(=O)c1ccc(N2N=C(c3ccccc3)CC2c2cccc(F)c2)cc1 (stereo not given)	/	/	-11	/	/	5.9*
C=CCNC(=O)C(=O)NCCOc1ccccc1Cl	/	/	3	/	/	-2
N=c1c(C(=O)NCc2ccco2)cc2c(=O)n3ccccc3nc2n1Cc1ccc(Cl)cc1	29*	-1	-23	-2	-37	5.2*
COc1ccc(/C=N/NC(=O)c2ccc(COc3ccccc3Cl)o2)c(OC)c1C	/	/	0	/	/	8.0*
COc1cc2c(cc1OC)C1=C(C#N)CN(CC(=O)O)CN1CC2	23*	/	-8	/	-28	-1
CCC1CCCCN1c1ccc([N+](=O)[O-])cc1/C=N/NC(=O)Cn1c2ccccc2c(=O)c2ccccc21 (stereo not given)	0	10	6	-11	0	-1
COc1cc(/C=N/Nc2nc(Nc3ccccc3)nc(-n3nc(C)cc3C)n2)cc(OC)c1OC	/	/	7	/	/	8.1*
COc1ccc2cc(S(=O)(=O)NCCCN3CCOCC3)ccc2c1	57*	-2	5	4	-3	-2
C=CCNCCCOc1ccc(Cl)cc1Br	/	/	-2	/	/	0
COc1ccc(NC(=O)C2CCCO2)cc1Cl (stereo not given)	-2	24*	-7	-25	-7	0
COc1ccc(/C=C(\C#N)C(=O)Nc2cc(S(=O)(=O)N3CCCCC3)ccc2N2CCCCC2)cc1	/	/	5	/	/	-1
Cc1ccc(S(=O)(=O)N2CCCC2C(=O)Oc2ccccc2)cc1 (stereo not given)	36*	-6	0	3	-2	0
Cc1ccc2c(c1)C(c1ccncc1)=NNC(c1ccc(C(C)C)cc1)=N2	-4	-1	4	1	16	0
C=CCn1c(/N=C/c2ccc(N(C)C)cc2)nc2ccccc21	-8	3	2	-6	16	-3
CCCCCOC(=O)C1C(c2ccccc2)C(C(=O)O)C1c1ccccc1 (stereo not given)	/	/	-8	/	/	4
CN1CCN(c2ccccc2NS(=O)(=O)c2ccc3c(c2)CCN3C(=O)C2CCC2)CC1	-4	12	1	-8	10	1
Cc1cccn2c(=O)c3cc(C(=O)NC4CCCC4)c(=N)n(C4CCCC4)c3nc12	/	/	0	/	/	5.0*
SMILES	S1P2 agonist	PTPN22 inh 2	GALR2 antag	PTPN22 act	S1P2 antag	GALR2 agonist
CCCC(=O)N1CCN(Cc2ccc3c(c2)OCO3)CC1	/	/	2	/	/	0
Cn1c(O)c(C=NCC2CCNCC2)c(=O)n(C)c1=O	-3	1	-5	-6	9	-3
COC(=O)c1cc2c(=O)n3ccccc3nc2n(C(C)C)c1=N	19*	-6	-4	6	-32	17*
O=c1cc(-c2ccccc2Cl)oc2c([N+](=O)[O-])c(O)cc(O)c12	/	/	5	/	/	-2
Cc1ccc(Cn2cccc(NC(=O)NCc3ccccc3)c2=O)cc1	-2	0	2	2	7	-3
CC(C)n1c(=N)c(C(=O)NCCc2ccccc2)cc2c(=O)n3ccccc3nc21	94*	-24	-22	20	-68	18*
CC(=O)c1ccc(NC(=O)c2cccs2)cc1	-1	4	-3	-2	-10	-2
COc1ccc(S(=O)(=O)N2CC3CCCN3c3cc(C(F)(F)F)ccc32)cc1 (stereo not given)	1	25*	-7	-22	13	0
CSC[C@@H]1NC(=S)N(c2ccc(C)cc2)C1=O	/	/	-4	/	/	0
COc1ccc(-c2cc(N)n(S(=O)(=O)c3c(F)c(F)c(F)c(F)c3F)n2)cc1OC	6	11	28*	-14	15	-2
Cc1nc(SCC(O)CO)c([N+](=O)[O-])[nH]1 (stereo not given)	-5	-5	4	8	6	-3
COc1ccc(OC)c(C2C(C(=O)Nc3nc4ccccc4s3)=C(C)NC3=C2C(=O)CCC3)c1 (stereo not given)	24*	-5	1	7	-20	14*
CN(Cc1ccccc1)c1nc(N)c([N+](=O)[O-])c(Nc2cccc(F)c2)n1	22*	9	1	-8	-60	-4
COc1ccc2nc(Nc3nc4cc5c(cc4s3)OCO5)sc2c1	/	/	-6	/	/	6.8*
CONc1nc(NC(C)(C)C)nc(OCC#N)n1	/	/	4	/	/	-1
COC(=O)c1sccc1-n1cccc1C(=O)N1CCOCC1	-4	60*	-5	-59	6	-3
O=C(CSc1nnc(-c2cccs2)n1-c1cccc(Cl)c1)c1cccc2c1OCCO2	-7	25*	5	-24	6	-2
CCCCCCCCC[n+]1cccc2c3ccccc3ccc21	-3	5	2	-2	48*	0
Cc1nn(-c2nc3ccccc3s2)c(N)c1-c1ccccc1	22*	3	11	-6	3	-3
O=c1c(-c2nc3ccccc3s2)cccn1Cc1ccccc1	63*	8	-12	-5	-56	31*
Cc1ccc(/C=N/NC(=O)Cn2cnc3c2c(=O)n(C)c(=O)n3C)s1	/	/	13	/	/	-1
C=CCNC(=S)NNC(=O)c1cccn(Cc2ccc(Cl)cc2)c1=O	-1	53*	-20	-52	-3	0
